Hits are enriched below; roughly 1.4% of the tested compounds scored in any of these assays.
USP1 inh: USP1/UAF1 (human) deubiquitinase inhibition; AID 743255; Potency, µM (series often up to 57.1 µM), inactives show at the top dose activity change, negative = inhibition, hits mostly inhibitors; 0.23% of 390,000 active; O94782; recombinant USP1/UAF1, Ub-Rhodamine cleavage fluorescence; note: % is set by controls: 0 for no effect and ±100 for the full control effect; nearly all actives have a fitted effect of over 60% in size
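Step one: compound is pinned into 1nM USP1/UAF1 in HEPES pH 7.8 buffer with TCEP. Step two: 15 min room-temperature incubation. Step three: Ub-Rho (150nM final) starts cleavage, tracked by fluorescence over six one-minute reads.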
EPAC1 ag: activates human EPAC1 exchange factor | 0.073% of 360,000 active | AID 720707 | EPAC1 agonist qHTS, biochemical assay; response scale: 100% = response to 6.5 mM cAMP | O95398 | Potency, µM (highest dose often 154 µM), for the others: at the top dose activation, hits mostly activators; note: nearly all actives have a fitted effect of over 60% in size
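Nucleotide exchange assay: 100 nM EPAC1 with 250 nM Rap1B loaded with BODIPY-GDP and 50 uM GDP, room temperature. Fluorescence (480/540 nm) read every 5 min for 30 min; signal change normalized to 6.5 mM cAMP as full agonist.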
EPAC2 antagonist: blocks human EPAC2 exchange factor. Q8WZA2. EPAC2 GEF exchange of Rap1B-BODIPY-GDP, fluorescence. Potency, µM (doses to about 114 µM), inactives show top-dose activity, negative = inhibition, most hits filed as inhibitors. 0.18% of 360,000 active. AID 720708; note: % is set by controls: 0 for no effect and ±100 for the full control effect; nearly all actives have a fitted effect of over 45% in size
Target sequence (Q8WZA2 whole entry, looked up): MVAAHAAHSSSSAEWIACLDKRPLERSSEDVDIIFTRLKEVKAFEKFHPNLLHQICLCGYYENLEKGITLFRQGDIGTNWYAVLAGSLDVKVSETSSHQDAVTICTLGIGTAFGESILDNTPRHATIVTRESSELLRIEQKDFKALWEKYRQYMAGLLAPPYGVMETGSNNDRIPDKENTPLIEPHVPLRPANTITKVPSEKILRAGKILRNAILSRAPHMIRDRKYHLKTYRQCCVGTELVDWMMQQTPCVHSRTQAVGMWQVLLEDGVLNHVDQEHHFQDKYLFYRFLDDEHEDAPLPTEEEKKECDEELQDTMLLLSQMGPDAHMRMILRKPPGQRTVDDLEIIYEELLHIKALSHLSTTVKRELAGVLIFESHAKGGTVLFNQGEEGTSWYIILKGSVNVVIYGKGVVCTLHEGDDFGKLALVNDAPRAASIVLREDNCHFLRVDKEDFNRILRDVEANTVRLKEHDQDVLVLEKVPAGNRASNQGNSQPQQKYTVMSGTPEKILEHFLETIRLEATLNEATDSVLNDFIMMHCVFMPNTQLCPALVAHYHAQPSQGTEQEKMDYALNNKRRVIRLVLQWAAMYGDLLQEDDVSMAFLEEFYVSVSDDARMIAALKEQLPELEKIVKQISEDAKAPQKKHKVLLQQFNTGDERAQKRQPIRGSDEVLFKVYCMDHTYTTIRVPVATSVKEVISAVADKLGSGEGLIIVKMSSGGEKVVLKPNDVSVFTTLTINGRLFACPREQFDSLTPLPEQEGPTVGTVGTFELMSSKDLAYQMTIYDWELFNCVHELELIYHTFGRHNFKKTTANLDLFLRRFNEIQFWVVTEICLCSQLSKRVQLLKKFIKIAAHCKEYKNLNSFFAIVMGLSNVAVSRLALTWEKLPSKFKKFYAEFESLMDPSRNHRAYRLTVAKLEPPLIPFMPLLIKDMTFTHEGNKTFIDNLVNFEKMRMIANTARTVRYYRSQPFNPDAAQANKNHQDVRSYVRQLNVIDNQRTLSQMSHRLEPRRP
EPAC1 antag: EPAC1 (human) antagonism | O95398 | EPAC1 GEF assay, Rap1b-BODIPY-GDP exchange fluorescence | Potency, µM (doses to about 115 µM), without a hit: at the top dose activity change, negative = inhibition, hits mostly inhibitors | 0.14% of 360,000 active;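 note: plate controls were vehicle for no effect and positive control for full effect; nearly all actives have a fitted effect of over 50% in size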
BRCA1 expr up: activators of BRCA1 expression | MCF7-BRCA1-FFLuc reporter, luminescence, 48 h; response scale: scaled: vehicle 0%, 10 µM genistein 100% | Potency, µM (highest dose often 46.1 µM), for inactives: at the highest dose activation, most hits filed as activators | 1.1% of 380,000 active | AID 624202; note: nearly all actives have a fitted effect of over 80% in size
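Cells: MCF7-BRCA1-FFLuc, 2000/well. Exposure: 48 h, 37 °C, 5% CO2. Read: luminescence, 15 min post-substrate. Controls: genistein 10 microM (maximal activation), DMSO (neutral).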
EPAC2 agonist: EPAC2 (human) agonism. EPAC2 activation, biochemical qHTS; response scale: 100% = 6.5 mM cAMP response. 0.079% of 360,000 active. Q8WZA2. AID 720711. Potency, µM (doses to about 154 µM), inactives show at the top dose activation, most hits filed as activators; note: nearly all actives have a fitted effect of over 50% in size
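Compounds were titrated in qHTS against a Rap1B-BODIPY-GDP (250 nM) complex with EPAC2 (100 nM) and GDP (50 uM). BODIPY-GDP release tracked at 480/540 nm over 30 min at room temperature, normalized to 6.5 mM cAMP.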
The depositor's hits bear a star. Calls come from the whole dose curve; as a rule, active = well fitted curve in the direction sought with a large enough effect; inconclusive = small, poorly fitted or top-dose-only effect, or another doubt; inactive = no such curve, though single readings can be large; an effect the other way counts as inactive or inconclusive. Potency is the fitted concentration of half-maximal effect.

For O=[N+]([O-])c1cc(/C=N/N2CCCCC2)ccc1Cl the results were USP1 inh -22.8%, EPAC1 ag 7.9%, EPAC2 antagonist -11.2%, EPAC1 antag -4.0%, BRCA1 expr up 11.2µM* and EPAC2 agonist 8.2%.
`O=C(NCc1cccnc1)c1ccc2sc([C@H]3C[C@H](O)[C@@H](CO)O3)nc2c1` gave EPAC1 ag -10.7%, EPAC2 antagonist 3.9%, EPAC1 antag -3.9%, BRCA1 expr up 7.2% and EPAC2 agonist 7.0%.
Screening S=C(NCCc1ccccc1)NC1CCC(NC(=S)NCCc2ccccc2)CC1 (stereo not given) returned USP1 inh -26.2%, EPAC1 ag 14.1%, EPAC2 antagonist -1.9%, EPAC1 antag 1.5%, BRCA1 expr up 1.0% and EPAC2 agonist -3.5%.
Cc1cc(C(=O)CSc2nnnn2C)c(C)n1Cc1ccco1 was read as USP1 inh -6.4%, EPAC1 ag -4.4%, EPAC2 antagonist 6.3%, EPAC1 antag 6.0%, BRCA1 expr up 4.47µM* and EPAC2 agonist 12.8%.
C=CCn1c(N)c(C(=O)NCCC2=CCCCC2)sc1=S was read as USP1 inh -12.2%, EPAC1 ag -5.1%, EPAC2 antagonist -1.9%, EPAC1 antag -14.7%, BRCA1 expr up 12.6µM* and EPAC2 agonist -3.2%.
Screening CC(C)(C)c1ccc(C(=O)NCC2CCCN2S(=O)(=O)c2ccccc2)cc1 (stereo not given) returned USP1 inh -18.2%, EPAC1 ag 44.7µM*, EPAC2 antagonist -25.0%, EPAC1 antag inconclusive, BRCA1 expr up -47.3% and EPAC2 agonist -3.9%.
Screening CN(C(=S)NC(=O)/C=C/c1ccc(F)cc1)C1CCCCC1 returned USP1 inh -23.4%, EPAC1 ag -12.6%, EPAC2 antagonist 17.6%, EPAC1 antag -8.3%, BRCA1 expr up -7.3% and EPAC2 agonist 10.8%.
CC(C)COc1ccc(C(=O)Nc2ccc(SC(F)F)cc2)cc1 was read as USP1 inh -5.2%, EPAC1 ag -4.8%, EPAC2 antagonist 7.2%, EPAC1 antag -4.6%, BRCA1 expr up 8.91µM* and EPAC2 agonist -5.1%.
For Cc1ccc(NC(=O)C(=O)NCC(c2cccnc2)N2CCN(Cc3ccccc3)CC2)cc1 (stereo not given) the results were USP1 inh 10.3%.
Screening CCCN1CNc2c(c(=O)[nH]c(=S)n2CCc2ccc(OC)cc2OC)C1 returned BRCA1 expr up 19.5%.
`CN(C)c1ccc(C#Cc2ccc3cc(CCO)oc(=O)c3c2)cc1` gave USP1 inh inconclusive, EPAC1 ag -7.1%, EPAC2 antagonist -7.6%, EPAC1 antag 5.6%, BRCA1 expr up inconclusive and EPAC2 agonist -2.7%.
Screening Fc1ccc(-c2cn3cc(Cc4ccccc4Cl)sc3n2)cc1 returned USP1 inh -8.2% and BRCA1 expr up -2.0%.
`COc1cc(C(C)=O)ccc1OCC(O)CN1CCN(c2ccc(F)cc2)CC1` (stereo not given) gave USP1 inh -14.3%, EPAC1 ag 2.5%, EPAC2 antagonist 9.2%, EPAC1 antag -7.8%, BRCA1 expr up -10.3% and EPAC2 agonist 3.6%.
`CCOC(=O)C1=C(C)Nc2ccccc2N=C1NC(=O)/C=C/c1ccc(OC)cc1OC` gave USP1 inh -4.2%, EPAC1 ag 5.1%, EPAC2 antagonist -2.4%, EPAC1 antag 5.4%, BRCA1 expr up 11.1% and EPAC2 agonist 11.5%.
For Cc1occc1C(=O)NC1CCCCCCC1 the results were USP1 inh -12.5%, EPAC1 ag -10.3%, EPAC2 antagonist 10.8%, EPAC1 antag -4.6%, BRCA1 expr up 14.1µM* and EPAC2 agonist -5.2%.
CCOC(=O)CSc1nc2sc3c(c2c(=O)n1-c1ccccc1)CCC(C(C)(C)C)C3 (stereo not given) was read as USP1 inh -30.9% and BRCA1 expr up 4.8%.
`CC1=CC(C)(C)N2C(=O)C(=Nc3ccc(O)cc3)c3cccc1c32` gave USP1 inh 3.55µM*, EPAC1 ag 14.1%, EPAC2 antagonist inconclusive, EPAC1 antag 79.4µM*, BRCA1 expr up -30.5% and EPAC2 agonist 20.6%.
For CCCc1cc(=O)n2[nH]c(-c3ccc(Cl)cc3)cc2n1 the results were USP1 inh -24.2%, EPAC1 ag 2.1%, EPAC2 antagonist 4.7%, EPAC1 antag -8.4%, BRCA1 expr up 7.08µM* and EPAC2 agonist -0.8%.
For Nc1c(C(=O)N2CCCCC2)sc2nc3c(cc12)CCCC3 the results were USP1 inh -5.1%, EPAC1 ag 2.6%, EPAC2 antagonist -8.6%, EPAC1 antag -8.5%, BRCA1 expr up 5.62µM* and EPAC2 agonist 4.4%.
Cc1nc2cc(NC(=O)NCc3ccco3)ccc2n1C was read as USP1 inh -13.6%, EPAC1 ag -1.5%, EPAC2 antagonist 0.0%, EPAC1 antag 8.1%, BRCA1 expr up 11.2µM* and EPAC2 agonist -3.3%.
COc1cccc(CNc2nc3nc(C)c(Cl)c(C)n3n2)c1 was read as USP1 inh -10.5%, EPAC1 ag 8.0%, EPAC2 antagonist 5.3%, EPAC1 antag -1.0%, BRCA1 expr up 11.2µM* and EPAC2 agonist 10.6%.
Screening COc1c(C(=O)NNC(=O)c2ccccc2Cl)csc1Br returned USP1 inh 8.0%, EPAC1 ag 12.9%, EPAC2 antagonist -2.0%, EPAC1 antag -6.3%, BRCA1 expr up 10µM* and EPAC2 agonist -0.2%.
For Clc1ccc(-c2cc3ccccc3nc2N2CCOCC2)cc1 the results were USP1 inh -12.9%, EPAC1 ag 9.1%, EPAC2 antagonist 56.2µM*, EPAC1 antag -27.5%, BRCA1 expr up -18.0% and EPAC2 agonist 7.5%.
`NS(=O)(=O)c1cccc(NC(=O)c2cccc(-c3ccc(O)cc3)c2)c1` gave USP1 inh -6.1%, EPAC1 ag 11.8%, EPAC2 antagonist 0.8%, EPAC1 antag inconclusive, BRCA1 expr up -34.0% and EPAC2 agonist 15.6%.
`COc1ccc(CC(=O)N/N=C\c2cc(Br)c(O)c(Br)c2)cc1` gave USP1 inh -13.6%, EPAC1 ag -2.5%, EPAC2 antagonist -19.1%, EPAC1 antag -1.2%, BRCA1 expr up -13.2% and EPAC2 agonist -8.5%.
Screening O=C(NC1CC1)c1cc2cc3ccccc3nc2s1 returned USP1 inh -16.0%, EPAC1 ag -2.4%, EPAC2 antagonist 0.9%, EPAC1 antag -12.2%, BRCA1 expr up 5.01µM* and EPAC2 agonist 7.0%.

Screens deposited in PubChem BioAssay by National Center for Advancing Translational Sciences (NCATS).
